Measurements taken from paper PMC5540273 (PLoS ONE, 2017).

Tests used:
Settings in all cases: concentration: 1 μM, replicates: in singlicate; n = 1
NDR1 = system: T1, NDR1
T1 construct: gene STK38

NDR2 = system: NDR2
NEK10 = system: NEK10
NEK11 = system: NEK11
NEK1 = system: NEK1
NEK2 = system: NEK2
NEK3 = system: NEK3
NEK4 = system: NEK4
NEK5 = system: NEK5
NEK6 = system: NEK6
NEK7 = system: NEK7
NEK9 = system: NEK9
NIK = system: T2, NIK
T2 construct: gene MAP3K14

NIM1 = system: T3, NIM1
T3 construct: gene MGC42105

NLK = system: NLK
OSR1 = system: T4, OSR1
T4 construct: gene OXSR1

PAK1 = system: PAK1
PAK2 = system: PAK2
PAK3 = system: PAK3
PAK4 = system: PAK4
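Also: KINOMEscan kinase panel screen.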

Structure (SMILES) | %Inh (NDR1) | %Inh (NDR2) | %Inh (NEK10) | %Inh (NEK11) | %Inh (NEK1) | %Inh (NEK2) | %Inh (NEK3) | %Inh (NEK4) | %Inh (NEK5) | %Inh (NEK6) | %Inh (NEK7) | %Inh (NEK9) | %Inh (NIK) | %Inh (NIM1) | %Inh (NLK) | %Inh (OSR1) | %Inh (PAK1) | %Inh (PAK2) | %Inh (PAK3) | %Inh (PAK4)
Fc1cc(Cl)ccc1Nc1ccnc2cc(-c3ccc(CN4CCCCC4)o3)ccc12 [GW560116] | 9% | 18% | 5% | 4% | 0% | 0% | 0% | 0% | 4% | 0% | 0% | 0% | 10% | 0% | 16% | 0% | 2% | 5% | 0% | 0%
Cc1cccc(-c2nc(Nc3ccncc3)c3ccccc3n2)n1 [GW855857] | 8% | 6% | 0% | 0% | 0% | 0% | 30% | 0% | 10% | 21% | 0% | 0% | 0% | 0% | 47% | 0% | 0% | 0% | 0% | 0%
Cc1c(O)cccc1Nc1ccnc2ccc(C(F)(F)F)cc12.Cl [GW466413] | 0% | 0% | 16% | 0% | 0% | 0% | 0% | 0% | 0% | 0% | 0% | 0% | 22% | 17% | 0% | 0% | 0% | 0% | 1% | 0%
COc1cc(Nc2nccc(N3CCC(NC(=O)Nc4cc(C)ccc4C)C3)n2)cc(OC)c1OC (centres unmarked) [GSK1379762] | 0% | 0% | 20% | 0% | 22% | 25% | 9% | 4% | 91.6% | 1% | 54% | 32% | 32% | 27% | 0% | 9% | 11% | 4% | 29% | 0%
O=C(O)COc1ncnc2cc(-c3ccc4[nH]ncc4c3)sc12 | 24% | 0% | 48% | 1% | 0% | 0% | 87% | 10% | 25% | 22% | 5% | 0% | 0% | 26% | 0% | 34% | 5% | 3% | 3% | 0%
CCCc1ccc(S(=O)(=O)NC2CCN(c3ccnc(Nc4ccc(F)cc4)n3)C2)cc1 (centres unmarked) [GSK1379715] | 0% | 0% | 3% | 1% | 88% | 0% | 4% | 5% | 10% | 0% | 0% | 0% | 23% | 18% | 0% | 17% | 0% | 2% | 3% | 0%
CCn1c(-c2cccnc2O)nc2cnccc21 [SB-736715] | 0% | 0% | 0% | 0% | 0% | 0% | 21% | 0% | 0% | 0% | 0% | 0% | 27% | 0% | 0% | 0% | 0% | 0% | 0% | 32%
O=C(Nc1n[nH]c2nc(-c3nccs3)c(Br)cc12)C1CC1 [SB-742251] | 0% | 0% | 0% | 48% | 0% | 0% | 8% | 21% | 10% | 0% | 0% | 0% | 44% | 0% | 0% | 7% | 2% | 16% | 20% | 0%
O=C1NC(=O)C(N2CCc3ccccc32)=C1c1ccccc1Cl [SB-373598] | 12% | 0% | 18% | 0% | 0% | 1% | 7% | 15% | 9% | 0% | 0% | 13% | 0% | 16% | 2% | 63% | 10% | 10% | 100% | 0%
O=c1cc(N2CCOCC2)nc2n(Cc3cccc(Cl)c3Cl)ccn12 [GSK2286295] | 12% | 0% | 0% | 0% | 0% | 4% | 1% | 6% | 4% | 0% | 0% | 27% | 32% | 0% | 28% | 14% | 22% | 11% | 0% | 0%
